Sampled rows, rich in hits. Any-hit rate of the full collection: about 19%.
TDP1 block – blocks human tyrosyl-DNA phosphodiesterase 1; Q9NUW8; recombinant TDP1, AlphaScreen DNA substrate cleavage; Potency, µM (highest dose often 130 µM), for the others: at the highest dose activity change, negative = inhibition, usual class: inhibitors; 350,000 compounds, 0.28% hits; AID 485290; note: potency is the fitted concentration of half-maximal effect; nearly all actives have a fitted effect of over 40% in size
Target sequence (Q9NUW8 whole entry, looked up): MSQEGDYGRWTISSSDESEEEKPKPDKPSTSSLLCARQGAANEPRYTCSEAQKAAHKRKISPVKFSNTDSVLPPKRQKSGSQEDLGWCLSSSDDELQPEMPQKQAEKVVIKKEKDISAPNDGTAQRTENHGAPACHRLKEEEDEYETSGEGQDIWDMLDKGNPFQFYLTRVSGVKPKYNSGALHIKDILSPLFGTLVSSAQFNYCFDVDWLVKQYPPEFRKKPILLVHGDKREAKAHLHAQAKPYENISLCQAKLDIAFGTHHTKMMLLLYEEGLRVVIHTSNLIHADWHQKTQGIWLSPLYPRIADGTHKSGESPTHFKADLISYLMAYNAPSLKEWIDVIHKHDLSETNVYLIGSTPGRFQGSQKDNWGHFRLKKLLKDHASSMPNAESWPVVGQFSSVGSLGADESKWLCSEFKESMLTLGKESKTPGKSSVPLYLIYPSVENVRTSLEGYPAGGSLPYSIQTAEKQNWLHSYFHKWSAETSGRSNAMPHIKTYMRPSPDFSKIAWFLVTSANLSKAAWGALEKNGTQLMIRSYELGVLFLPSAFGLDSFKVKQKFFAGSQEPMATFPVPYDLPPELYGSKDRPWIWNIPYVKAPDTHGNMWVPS
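Here, a 5' biotin and 3' phosphotyrosine-FITC DNA oligonucleotide reports Tdp1 activity: intact substrate bridges AlphaScreen beads, while cleavage leaves a 3' phosphate and drops signal. All incubations at room temperature.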
DT40 TDP1 CPT – DT40-hTDP1 cell growth loss with CPT | 420,000 compounds, 12% hits | AID 686979 | chicken DT40 Tdp1-/-;hTDP1 cells + 20 nM CPT, ATP luminescence, 48 h | Potency, µM (highest dose often 46.2 µM), for the others: top-dose activity change, negative = growth inhibition, most hits filed as inhibitors; note: potency is the fitted concentration of half-maximal effect; nearly all actives have a fitted effect of over 55% in size
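Chicken DT40 Tdp1-/- cells stably complemented with human TDP1 were seeded at 400 cells/well in medium containing 20 nM camptothecin, exposed to pin-transferred compounds, and grown at 37 °C for at least 48 hr. Viability was read as ATP luminescence.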
DT40 TDP1 no CPT – qHTS for Inhibitors of human tyrosyl-DNA phosphodiesterase 1 (TDP1): qHTS in cells in absence of CPT. DT40 Tdp1-/- hTDP1 cells, no CPT, ATP luminescence, 48 h. Potency, µM (top dose mostly 46.2 µM), without a hit: at the top dose activity change, negative = growth inhibition, most hits filed as inhibitors. 420,000 compounds, 15% hits; note: potency is the fitted concentration of half-maximal effect; nearly all actives have a fitted effect of over 55% in size
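Readout: luminescence from CellTiter-Glo after 30 min in the dark at RT. Cells: DT40 Tdp1-/- with stable hTDP1, 400/well. Exposure: compounds alone, ≥48 hr, 37 °C.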
IL1B secr inh – blocks inflammasome-driven IL-1 beta release; THP-1 LPS/ATP IL-1B secretion, AlphaLISA, 16 h; hits give low values; activity change, % at 57.5 µM; 360,000 compounds, 4.7% hits; AID 743279; in the data active = activity change below about -50%; inconclusive = mostly about -30% to -49%
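THP-1 cells pretreated 1 hr with compounds (up to 57.5 uM final), then stimulated with LPS (250 ng/mL final) plus ATP (1.25 mM final); secreted IL-1B measured by AlphaLISA after 16 hr, decreased signal indicating inhibition.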
ELG1 DNA repair – inhibitors of ELG1-dependent DNA repair in HEK293T cells | HEK293T ELG1-luciferase reporter, luminescence, 16 h; DNA damage induced by 5-fluorouridine | 330,000 compounds, 2.3% hits | Potency, µM (top dose mostly 46.1 µM), without a hit: top-dose activity change, negative = inhibition, usual class: inhibitors; note: potency is the fitted concentration of half-maximal effect; nearly all actives have a fitted effect of over 55% in size
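Step one: seed 2,000 cells per well. Step two: pin-transfer compound or DMSO alongside 5-fluorouridine. Step three: incubate 16 hr, 37 °C, 5% CO2. Step four: add ONE-Glo, wait 30 min, read luminescence.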
Giardia killer – Giardia lamblia killing; Giardia lamblia trophozoite viability; 340,000 compounds, 0.15% hits; activity change, % at 7.66 µM, hits read low; in the data active = activity change below about -80%; inconclusive = between about -30% and that limit;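 note: parasites exposed to compound for two days anaerobically before the ATP read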
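ATP-content bioluminescence gauges trophozoite survival. Cells (100/well) receive compound and incubate anaerobically for 48 hrs at 37 deg C; detection reagent follows for 15-30 min at room temperature.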
Active calls of the source: *; ? = inconclusive; / = no result shown; [ ] = remark or other dose. Unless noted, calls come from the whole dose curve; as a rule, active = well fitted curve in the direction sought with a large enough effect; inconclusive = small, poorly fitted or top-dose-only effect, or another doubt; inactive = no such curve, though single readings can be large; an effect the other way counts as inactive or inconclusive. % is set by controls: 0 for no effect and ±100 for the full control effect.

SMILES	TDP1 block	DT40 TDP1 CPT	DT40 TDP1 no CPT	IL1B secr inh	ELG1 DNA repair	Giardia killer
CC1CC(C)CN(C(=O)CCNS(=O)(=O)c2ccc3c(c2)CCC(=O)N3)C1 (stereo unspecified)	-5.3%	-10.0%	-1.8%	-5.1	5.5%	-7.3
N#Cc1c(N2CCOCC2)nc(-c2ccco2)c2c1CCCC2	/	?	?	-77.6*	?	17.8
CC1CCN(CCCCOc2cccc(Br)c2)CC1	4.5%	?	?	?	-1.9%	0.4
CCNc1nc(NCC)nc(OCCOC(=O)c2ccccc2)n1	3.0%	-14.0%	-12.1%	7.8	2.3%	1.5
Cc1ccccc1-n1c(Cn2c(=O)sc3ccccc32)nnc1SCC(=O)Nc1nccs1	-2.6%	2.0%	-27.2%	-1.9	-5.6%	8.3
CC1=NN(C(=O)CSCc2ccccc2)C(O)(c2ccccc2)C1 (stereo unspecified)	7.7%	-24.8%	-0.8%	8.6	?	-10.4
O=C(CSc1nnc2ccc3ccccc3n12)Nc1ccccc1Cl	0.5%	?	18.4µM*	/	/	/
CC1(C(=O)NS(=O)(=O)c2ccc(F)cc2F)CCN1C(=O)Cc1ccc(-c2ccccc2)cc1 (stereo unspecified)	/	-4.7%	-13.5%	1.1	/	/
COc1ccc(CCNc2ncnc3c2cnn3-c2cccc(Cl)c2)cc1	2.6%	?	25.9µM*	/	/	/
CC(C)Oc1ccc(S(=O)(=O)N2CCOCC2)cc1NC(=O)C1CCCCC1	-0.1%[56.1 µM]	-28.5%	-9.8%	1.4	0.7%	-4.7
Cc1nc(S/C(=C\c2ccc(-c3ccc(C(=O)O)c(Cl)c3)o2)C(=O)O)n[nH]1	3.16µM*	-8.2%	-18.8%	0.0	-4.7%	0.9
O=C(c1ccccc1F)N1CCN(c2cnn(-c3cccc(Cl)c3)c(=O)c2Cl)CC1	-2.7%	?	20.6µM*	-28.0	?	8.8
COc1cc(/C=C2\SC(=S)N(CCCCC(=O)O)C2=O)ccc1OS(=O)(=O)c1ccc(C)cc1	/	?	?	-87.3*	26.0%	-1.9
CCN(CC)S(=O)(=O)c1cc(NC(=O)C(=O)c2c(-c3ccccc3)cc3ccccn23)ccc1C	5.6%	20.6µM*	23.1µM*	2.5	16.4µM*	-2.8
Cc1c(CCC(=O)N2CCC(C(=O)O)(c3ccccc3)CC2)c(=O)oc2cc3oc4c(c3cc12)CCCC4	/	1.1%	-12.8%	15.1	32.4%	-18.8
CN(C)C(=O)c1ccc(-c2nccc(NCc3cccs3)n2)cc1	/	-11.9%	-7.8%	/	/	/
Cc1cccn2c(=O)c(C(=O)N3CCN(c4ccccc4)CC3)cnc12	-4.4%	-10.3%	-16.1%	/	/	/
CSc1nc(NCC(C)C)c2c3c(sc2n1)CN(C)CC3	2.0%	20.6µM*	?	3.4	-13.3%	-3.3
COc1ccc(-c2nn3c(COc4ccccc4)nnc3s2)cc1OC	-2.1%	2.3%	-10.0%	-4.6	-31.3%	-1.4
Cc1ccc(-n2c(=O)[nH]c3cc(C(=O)NCCc4ccccc4)ccc3c2=O)cc1	2.9%	1.3%	-24.9%	/	/	/
CC1(C)C(/C=C/C=C/C=C/C=C2\N(CCCCS(=O)(=O)O)c3ccc4ccccc4c3C2(C)C)=[N+](CCCCS(=O)(=O)[O-])c2ccc3ccccc3c21	/	-3.7%	-3.1%	-76.7*	/	-2.0
COc1ccccc1CNS(=O)(=O)c1cc2c3c(c1)C(C)C(=O)N3CCC2 (stereo unspecified)	3.2%	?	?	33.7	-6.9%	8.8
COc1ccc(Br)cc1C1NC(c2ccc3c(c2)OCO3)=CC(c2ccccc2O)N1 (stereo unspecified)	1.6%	?	10µM*	/	/	-16.6
[O-][n+]1ccccc1SSc1cccc[n+]1[O-]	10.6%	0.106µM*	0.119µM*	/	/	/
Cc1ccc2cc3c(NC(=O)c4ccco4)nn(C)c3nc2c1	7.3%	-31.0%	?	-0.6	-20.5%	20.0
SMILES	TDP1 block	DT40 TDP1 CPT	DT40 TDP1 no CPT	IL1B secr inh	ELG1 DNA repair	Giardia killer
CCN(CC)S(=O)(=O)c1ccc(C(=O)NCCSc2c(-c3ccc(OC)cc3)[nH]c3ccccc23)cc1	8.8%	7.31µM*	3.66µM*	/	/	/
O=C1NC[C@@H](CCCCN2C[C@H](Cc3ccc(O)cc3)N(CCC3CCCCC3)C(=O)C2=O)N(CCc2ccc(O)cc2)C1=O	/	11.8%	1.8%	-7.7	/	/
CC(C)C(=O)NC(=S)N(Cc1ccccc1)Cc1ccccc1	4.2%	?	16.4µM*	-16.6	-0.8%	4.0
Cc1ccc(NC(=O)C2(c3cccs3)CCOCC2)cc1Cl	-2.6%	25.9µM*	?	/	/	/
O=C(C[C@H]1C(=O)N(Cc2cccnc2)C[C@@H]1Cc1ccccc1)Nc1ccc(Br)cc1	/	?	14.6µM*	?	/	/
Cc1cc(Cl)c(OCCOCCN2CCC(C)CC2)c(Br)c1	-5.1%	23.1µM*	16.4µM*	-57.3*	9.9%	14.1
CCCc1cc(=O)[nH]c(SCc2nc(-c3ccc(OC)cc3)no2)n1	5.4%	?	-28.7%	/	/	/
Cc1ccc(S(=O)(=O)NC(=O)C2(C)CCN2C(=O)Cc2ccc(-c3ccccc3)cc2)cc1 (stereo unspecified)	/	11.6%	2.0%	7.4	/	/
COC(=O)c1c(SCC(=O)Nc2ccccc2C(F)(F)F)[nH]c2ccc(Cl)cc2c1=O	2.6%	20.6µM*	29.1µM*	/	/	/
COc1ccc(N2CCN(C(=O)CCNS(=O)(=O)c3ccc4c(c3)CCN4C(=O)C3CC3)CC2)cc1	9.9%	13µM*	18.4µM*	/	/	/
COCCNc1nc2cc(-c3cccc(C(F)(F)F)c3)sc2c(=O)n1C	/	?	-21.6%	72.1	/	/
CC(=S)c1c(C)cc2cc(C)ccn12	10.5%	?	?	8.9	-2.9%	-28.7
O=C(NCC(c1ccc(F)cc1)N1CCOCC1)c1c(F)cccc1F (stereo unspecified)	1.2%	8.1%	-18.9%	0.8	-2.4%	7.5
Cc1ccc(CNC(=O)C2CCN(S(=O)(=O)N3CCC(C)CC3)CC2)cc1	-2.6%	-18.2%	?	-1.0	/	/
